# KAT2A inh: GCN5L2 (KAT2A) acetyltransferase inhibition; Potency, µM (highest dose often 58.9 µM), most hits filed as inhibitors; 0.21% of 390,000 active; Q92830; GCN5L2 HAT assay, ThioGlo1 CoA-SH fluorescence
#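 GCN5L2 (20 nM) in 50mM HEPES pH 7.5, 0.1mM EDTA, 0.01% Tween-20 preincubated 15 min with compounds at room temperature. Reaction started with H3(1-25) 75uM, acetyl-CoA 70uM, ThioGlo1 50uM; CoA-thiol fluorescence (Ex340/Em540) read at 0 and 20 min.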
# PLK1 PBD block: PLK1 (human) polo-box domain binding inhibition | Plk1 PBD binding of FITC phosphopeptide, fluorescence polarization | Potency, µM, hits mostly inhibitors | 2.8% of 360,000 active | AID 720504; note: series mostly up to about 57 µM; nearly all actives have a fitted effect of over 65% in size
# VDR inhibitor: inhibitors of human vitamin D receptor. P11473. VDR-SRC2-3 peptide fluorescence polarization, 2 h. Potency, µM, most hits filed as inhibitors. 0.93% of 400,000 active. AID 504847
#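 Compounds are added to VDR with labelled SRC2-3 coactivator peptide and held 2 h at room temperature. Inhibition of the VDR–peptide interaction is then read as a change in fluorescence polarization.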
# USP1 inh: blocks the human USP1/UAF1 deubiquitinase complex; O94782; recombinant USP1/UAF1, Ub-Rhodamine cleavage fluorescence; Potency, µM (highest dose often 57.1 µM), usual class: inhibitors; 0.23% of 390,000 active; AID 743255; note: nearly all actives have a fitted effect of over 60% in size
#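 High-throughput fluorogenic screen: 1nM USP1/UAF1 complex, Ub-Rho substrate 150nM final, 50mM HEPES pH 7.8 with 0.5mM EDTA, 0.1 mg/ml BSA, 1mM TCEP and 0.01% Tween-20.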
# PTAP TSG101 blk: blocks PTAP/TSG101 interaction to inhibit HIV-1 budding; Fluorescence polarization, FITC-PTAP peptide / Tsg101 binding; Potency, µM (top dose mostly 115 µM), actives largely listed as inhibitors; 340,000 tested, under 10 active; active = well fitted inhibition curve with a large enough effect in the main read-out, with a control signal flat, not every such curve was filed as active; inconclusive = small, poorly fitted or top-dose-only effect, or effect the other way, or a change in a side signal; inactive = no such curve, though single readings can be large or run the other way
#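 Fluorescence anisotropy tracks displacement of a FITC-tagged PTAP peptide (50 nM) from the Tsg101 binding domain (10 uM), following a 20 min room-temperature incubation at pH 7.5.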
# Numbers stand for hits; - = inactive; ? = inconclusive; . = no result given; ! = a repeat was not active. Hits are enriched below; roughly 3% of the tested compounds scored in any of these assays. Unless noted, calls come from the whole dose curve; as a rule, active = well fitted curve in the direction sought with a large enough effect; inconclusive = small, poorly fitted or top-dose-only effect, or another doubt; inactive = no such curve, though single readings can be large; an effect the other way counts as inactive or inconclusive.
SMILES,KAT2A inh,PLK1 PBD block,VDR inhibitor,USP1 inh,PTAP TSG101 blk
COc1ccccc1CNC(=O)CCS(=O)(=O)Cc1ccc(C)cc1,-,27µM,?,-,-
COc1ccc(-c2noc(-c3ccc(N4CCN(c5ccccc5)CC4)c([N+](=O)[O-])c3)n2)cc1,-,.,-,-,.
Cc1ccc(OCc2cc(C(=O)N3CCc4[nH]cnc4C3c3ccccn3)no2)cc1C (stereo unspecified),-,-,-,-,-
CC(C)OC(=O)c1ccc(N2CCN(c3ccc(F)cc3)CC2)nc1,-,27µM,?,-,-
NNC(=O)C(=O)NCCCN1CCOCC1,-,-,-,-,-
COc1cccc(CNS(=O)(=O)c2c(C(=O)N3CCCCCC3)c(C)n(C)c2C)c1,-,27µM,-,-,-
N=C(N)n1c(N)nc2ccccc2c1=O,?,-,-,-,-
CC(=O)c1cccc(NC(=O)c2ccc3c(c2)OCO3)c1,-,24µM,79µM,-,-
CCOC(=O)c1c(NC(=O)COC(=O)CNC(=O)c2ccco2)sc(C)c1C,-,3.36µM,?,-,-
Oc1c(C(c2ccc(F)cc2)N2CCCC2)sc2nc(-c3ccco3)nn12 (stereo unspecified),-,.,-,-,.
CC1=NN(c2ccccc2)C(=O)/C1=C/c1cn(C)c2ccccc12,-,-,-,-,-
Cc1ccc2[nH]c(CNC(=O)C3CCCCC3)cc2c1,-,-,-,-,-
CC(=O)Nc1cccc(C(=O)N/N=C/c2cccc(C)n2)c1,-,26.7µM,?,-,-
CC1CCCN(C(=O)CN2C(=O)CSc3ccc(S(=O)(=O)N4CCOCC4)cc32)C1 (stereo unspecified),-,26.7µM,-,-,-
COc1ccc(C(=O)N2CCCC(CNC(=O)c3ccccc3Cl)C2)o1 (stereo unspecified),?,-,?,-,-
CS(=O)(=O)N1CCN(c2ccccc2NC(=O)c2ccc([N+](=O)[O-])o2)CC1,-,3.4µM,?,-,-
CCOc1ccc(NC(=O)C(=O)NCCN2CCN(S(=O)(=O)c3ccccc3)CC2)cc1,-,24µM,?,-,-
Fc1cccc(-c2cncc(N3CCN(CCN4CCCC4)CC3)n2)c1,.,-,.,.,.
CC[C@@H](C(=O)[C@@H](C)[C@@H](O)[C@H](C)CCc1ccc(C)c(O)c1C(=O)O)C1O[C@](CC)(C2CC[C@](O)(CC)[C@H](C)O2)C[C@@H]1C (stereo partly specified),16µM,.,-,.,.
CCCCNc1ccc2c3c(cccc13)C(=O)N(CCCC)C2=O,-,2.1µM,-,25µM,?
Cc1ccccc1C(=O)N1CCC(C(=O)Nc2ccc(S(=O)(=O)N3CCCC3)cc2)CC1,-,12µM,-,-,-
COCCn1c(=O)c(-c2cccs2)nc2cnc(Oc3cccc(Cl)c3)nc21,?,.,-,.,.
C/C(=N\NC(=O)c1csc(C)c1C)c1ccc(Cl)s1,-,24µM,-,-,-
CCOC(=O)N1CCN(C(=O)Cn2ncc3ccccc32)CC1,-,30µM,-,-,-
NC(=O)c1ccc(N=Cc2ccc([N+](=O)[O-])s2)cc1,-,?,-,10µM,-
SMILES,KAT2A inh,PLK1 PBD block,VDR inhibitor,USP1 inh,PTAP TSG101 blk
Cc1c(N(C)S(=O)(=O)c2cccc(C(=O)NCC3CCCO3)c2)c(=O)n(-c2ccccc2)n1C (stereo unspecified),-,-,-,-,-
O=C(NCc1ccccc1Cl)C1CCN(S(=O)(=O)c2ccc(N3CCCC3=O)cc2)CC1,-,11.9µM,?,-,-
CS(=O)(=O)C1=NSC2=NC(=O)/C(=C\c3ccc(OC(=O)c4ccco4)c(Br)c3)C(=N)N21,-,23.8µM,?,?,-
CCCCCCCCCCC1=C(C)C(=O)C(OC)=C(OC)C1=O,-,.,40µM!,.,.
COc1ccc(-c2ccc(C(c3c(C)[nH][nH]c3=O)c3c(C)[nH][nH]c3=O)o2)c([N+](=O)[O-])c1,-,21.2µM,?,?,-
C[C@H]1CN([C@@H](C)CO)S(=O)(=O)c2ccc(Br)cc2O[C@H]1CN(C)S(=O)(=O)c1ccccc1,.,-,.,-,.
CCOc1ccc(CCNC(=O)c2cccc(-n3c(C)nc4cccnc43)c2C)cc1,-,.,-,-,.
CCOc1cccc(C(c2c(C)n(C)n(-c3ccccc3)c2=O)c2c(C)n(C)n(-c3ccccc3)c2=O)c1OC,-,-,-,-,-
COc1ccc(NC(=S)N(CCC(C)C)C2CCN(C(C)C)CC2)cc1Cl,-,2.12µM,?,-,-
COC(=O)c1cccc(Cn2c(Cl)c(/C=N/Nc3ccccc3C)sc2=O)c1,-,-,-,-,-
CCCCC(=O)N1CCN(c2nc(-c3ccc(F)cc3)cs2)CC1,?,-,-,?,-
COc1cccc2c1C(=O)c1c(O)c3c(c(O)c1C2=O)C[C@@](O)(C(=O)CO)C[C@@H]3O[C@H]1C[C@H](N)[C@H](O)[C@H](C)O1,-,?,-,31.6µM,-
